Experimental data as given in the supplement of paper PMC6607015.
Counter-ions that a name gives are not always drawn.

What was measured:
Settings in all cases: compound concentration in added solution (µM; 5 µl added to 20 µl cells): 10; 18 h
A431 [1] = experiment: LBPA endosome anti-LBPA integrated intensity (sum per cell), Z-score; higher = more LBPA staining
How it was run: (§1)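 Four 20× images per well were taken of HeLa MZ or A431 cells that had been seeded at 3,500 per well in 20 µl onto 5 µl of 10 µM compound solution in duplicate 384-well imaging plates. Before imaging, cells were incubated 18 h, fixed in 4% PFA and stained with 6C4 anti-LBPA antibody, filipin, propidium iodide and CellTracker green. Values are Z-scores normalised in AcuityXpress from MetaXpress-derived per-cell integrated LBPA or filipin intensity, either whole-cell or within LBPA endosomes.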

HeLa MZ [2] = experiment: as above
How it was run: as §1

A431 [3] = experiment: whole-cell filipin (free cholesterol) integrated intensity, Z-score; higher = more cholesterol staining
How it was run: as §1

HeLa MZ [4] = experiment: as above
How it was run: as §1

A431 [5] = experiment: filipin (cholesterol) integrated intensity within LBPA endosomes, Z-score; higher = more cholesterol in LBPA endosomes
How it was run: as §1

HeLa MZ [6] = experiment: as above
How it was run: as §1

Structure (SMILES) | LBPA endosome anti-LBPA integrated intensity (z-score) (A431 [1]) | LBPA endosome anti-LBPA integrated intensity (z-score) (HeLa MZ [2]) | whole-cell filipin (z-score) (A431 [3]) | whole-cell filipin (z-score) (HeLa MZ [4]) | filipin (z-score) (A431 [5]) | filipin (z-score) (HeLa MZ [6])
Cc1cc(N)c2ccccc2[n+]1CCCCCCCCCC[n+]1c(C)cc(N)c2ccccc21 [Dequalinium dichloride] | -0.351 | 0.0986 | -0.943 | 1.23 | -0.599 | -0.485
CO[C@@H]1[C@@H](OC(N)=O)[C@@H](O)[C@H](Oc2ccc3c(O)c(NC(=O)c4ccc(O)c(CC=C(C)C)c4)c(=O)oc3c2C)OC1(C)C [Novobiocin sodium salt] | -0.507 | -0.477 | -0.352 | -0.602 | -0.469 | -0.462
CN(C)CCC[C@@]1(c2ccc(F)cc2)OCc2cc(C#N)ccc21 [Escitalopram] | -0.359 | 1.34 | 0.0689 | 0.675 | -0.134 | 0.883
CN(C)c1nc(N(C)C)nc(N(C)C)n1 [Altretamine] | -0.54 | -1.33 | -0.283 | -0.6 | -0.517 | -0.671
Cc1ccc(S(=O)(=O)NC(=O)NN2CC3CCCC3C2)cc1 (stereo not drawn) [Gliclazide] | -0.621 | -1.17 | -0.806 | -0.679 | -0.555 | -0.64
O=c1oc2ccccc2c(O)c1Cc1c(O)c2ccccc2oc1=O [Dicumarol] | -0.455 | -0.834 | -0.37 | -0.48 | -0.64 | -0.672
N=C(N=C(N)N)N1CCOCC1 [Moroxidine hydrochloride] | -0.598 | -1.32 | -1.06 | -0.892 | -0.527 | -0.669
Cc1cnc(C(=O)NCCc2ccc(S(=O)(=O)NC(=O)NC3CCCCC3)cc2)cn1 [Glipizide] | -0.539 | 0.251 | -1.07 | -1.32 | -0.587 | -0.757
CC(C)(CO)C(O)C(=O)NCCCO (stereo not drawn) [Panthenol (D)] | -0.558 | -0.28 | -0.953 | -0.974 | -0.509 | -0.649
COc1cc2nc(N3CCN(C(=O)c4ccco4)CC3)nc(N)c2cc1OC [Prazosin hydrochloride] | 2.82 | 1.41 | 1.2 | 0.626 | 0.829 | 0.146
c1ccc(C2CN3CCSC3=N2)cc1 (stereo not drawn) [Tetramisole hydrochloride] | -0.644 | 0.538 | -0.603 | -0.217 | -0.702 | -0.156
CC(C)NCC(O)c1ccc(NS(C)(=O)=O)cc1 (stereo not drawn) [Sotalol hydrochloride] | -0.295 | -0.419 | 0.181 | 0.261 | -0.181 | -0.219
CCN(CCCCOC(=O)c1ccc(OC)c(OC)c1)C(C)Cc1ccc(OC)cc1 (stereo not drawn) [Mebeverine hydrochloride] | 2.42 | 2.15 | 1.9 | 1.63 | 2.46 | 2.74
CC1(C)OC(=O)NC1=O [Dimethadione] | -0.345 | 0.802 | -0.303 | -0.0416 | -0.341 | -0.341
NS(=O)(=O)c1cc(Cl)c(Cl)c(S(N)(=O)=O)c1 [Dichlorphenamide] | -0.34 | -0.217 | -0.00386 | 0.196 | -0.409 | -0.301
CC(C(=O)O)c1cccc(C(=O)c2ccccc2)c1 (stereo not drawn) [Ketoprofen] | -0.482 | -0.219 | -0.803 | -0.835 | -0.552 | -0.545
C[C@H](CS)C(=O)N1CCC[C@H]1C(=O)O [Captopril] | -0.394 | -0.389 | -0.482 | 0.478 | -0.442 | -0.261
CCOC(=O)C1=C(C)NC(C)=C(C(=O)OC)C1c1cccc([N+](=O)[O-])c1 (stereo not drawn) [Nitrendipine] | -0.341 | 0.238 | -0.283 | 0.00443 | -0.327 | -0.297
COc1ccc2cc([C@@H](C)C(=O)O)ccc2c1 [(R) -Naproxen sodium salt] | -0.646 | -1.68 | -0.677 | -0.633 | -0.535 | -0.58
CN1CCC(=C2c3ccccc3CCc3sccc32)CC1 [Pizotifen malate] | 2.92 | 2.11 | 2.58 | -0.0276 | 2.82 | 1.53
CC(=O)N(CC(O)CN(C(C)=O)c1c(I)c(C(=O)NCC(O)CO)c(I)c(C(=O)NCC(O)CO)c1I)c1c(I)c(C(=O)NCC(O)CO)c(I)c(C(=O)NCC(O)CO)c1I (stereo not drawn) [Iodixanol] | -0.538 | -0.533 | -0.268 | -0.245 | -0.464 | -0.482
COc1c(N2CCNC(C)C2)c(F)cc2c(=O)c(C(=O)O)cn(C3CC3)c12 (stereo not drawn) [Gatifloxacin] | -0.517 | 0.0619 | -0.124 | 0.333 | -0.446 | 0.0101
C[C@@H]1[C@H](O)[C@@H](C)/C=C/C=C/C=C/C=C/C=C/C=C/C=C/[C@H](O[C@@H]2O[C@H](C)[C@@H](O)[C@H](N)[C@@H]2O)C[C@@H]2O[C@](O)(C[C@@H](O)C[C@@H](O)[C@H](O)CC[C@@H](O)C[C@@H](O)CC(=O)O[C@H]1C)C[C@H](O)[C@H]2C(=O)O [Amphotericin B] | 0.731 | -0.696 | -0.156 | 0.222 | 0.0841 | -0.26
